CHX counter: affects cycloheximide protein synthesis inhibition readout, counter-screen | cell reporter, cycloheximide protein synthesis inhibition counterscreen | max response, % | actives 12% (n = 300,000); in the data active = max response mostly above about 13%, no sharp cut-off; inactive = mostly below about 14%; also: read at 38.3 µM for the half of the compounds with a filed dose
Lassa entry inh: inhibitors of Lassa virus binding or cell entry; actives 1.2% (n = 300,000); Potency, µM (highest dose often 37.9 µM), most hits filed as inhibitors; AID 540256; Lassa virus pseudotype entry inhibition, cell reporter; calls by dose curve; tested in HEK293 cells; also: nearly all actives have a fitted effect of over 50% in size
Shiga inhibitor: blocks Shiga toxin action in Vero cells. actives 9.2% (n = 290,000). AID 2315. inhibition, % at 38.7 µM. Vero cells, Shiga toxin protein synthesis inhibition reporter; in the data active = inhibition mostly above about 28%, no sharp cut-off; inactive = mostly below about 43%
MARV entry inh: inhibitors of Marburg virus binding or cell entry | Marburg virus pseudotyped entry inhibition, cell reporter | AID 540276 | actives 1.8% (n = 300,000) | Potency, µM (titrated, usually from 37.8 µM), usual class: inhibitors; calls by dose curve; tested in HEK293 cells
AMA1-RON2 inh: AMA1-RON2 (P. falciparum) interaction inhibition; AlphaScreen AMA1-biotinylated RON2 peptide binding; Potency, µM (top dose mostly 58.2 µM), usual class: inhibitors; actives 0.2% (n = 360,000); AID 720542; active = well fitted inhibition curve with a large enough effect; inconclusive = small, poorly fitted or top-dose-only effect; inactive = no such curve, though single readings can be large or run the other way; also: nearly all actives have a fitted effect of over 45% in size
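AMA1 (3D7) with his tag at 25 nM final met compounds first, then biotinylated RON2 peptide at 25 nM; detection used donor plus acceptor beads, 10 µg/mL apiece, read by AlphaScreen after 30 min at room temperature.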
Numbers stand for hits; . = inactive; ? = inconclusive; / = no result shown. The full list was thinned out, with hits kept by preference.

SMILES	CHX counter	Lassa entry inh	Shiga inhibitor	MARV entry inh	AMA1-RON2 inh
CCOCc1c(C(=O)OCC(=O)/C(C#N)=C(\C)N)oc2ccccc12	.	?	.	?	.
COCC(=O)Nc1sc2c(c1C(=O)OC)CCC(C)C2 (stereo not drawn)	12	.	.	.	.
CC(=O)c1ccc2c(c1)Nc1ccccc1S2	.	.	.	.	.
CN(C)c1ccc(NC(=O)c2ccc([N+](=O)[O-])cc2Cl)cc1	46.2	?	75.3	?	.
COc1ccc(-c2sc3ccccc3c2/C=C/c2ccncc2)cc1	/	/	/	/	.
CCCN1CCN(C(=O)Nc2ccc(C(=O)OCC)cc2)CC1	12	.	.	.	.
O=C(CCl)Nc1cn(-c2ccccc2)nc1-c1ccccc1	39	4.1µM	.	16µM	.
CSc1ccc(Cl)c(C(=O)NCCOc2ccccc2)c1	26	.	.	.	.
COc1cccc(C2(CSc3nnc(-c4cc(OC)c(OC)c(OC)c4)o3)OCCO2)c1	.	11.2µM	.	.	.
CCCCC(=O)Nc1cccc(-c2cn3ccccc3n2)c1	29	.	.	.	.
O=C(C=C1SCCS1)/C=C/c1ccco1	37	11µM	71	?	?
Cc1cccc(C)c1-n1nnnc1C1(C)CCC(=O)N1c1ccc(N2CCOCC2)cc1 (stereo not drawn)	/	/	/	/	.
O=C(Nc1nnc(Cc2ccc([N+](=O)[O-])cc2)s1)c1ccc2c(c1)OCO2	.	.	.	.	.
COc1ccc(CN(C(=O)c2snc(C(N)=O)c2N)C(C(=O)NC2CCCC2)c2ccc(OC)cc2)cc1 (stereo not drawn)	.	?	.	.	.
CC(C)Cc1nnc(NC(=O)C23CC4CC(CC(C4)C2)C3)s1	.	/	.	/	.
CCCCN(CCCC)C1=C(C(=O)c2ccccc2)N(C)S(=O)(=O)c2ccccc21	/	.	/	.	/
C=C(C)CSCc1nc2ccccc2[nH]1	37.4	.	.	.	.
Cc1cccc(C)c1N1C(=O)[C@@H]2[C@H](ON(c3ccccc3)[C@H]2c2ccncc2)C1=O	/	/	/	.	/
COc1ccc(-c2noc(CSc3nnc(-c4ccncc4)n3-c3cccc(C)c3)n2)cc1OC	/	.	/	.	/
CCc1ccc2nc(NC(=O)c3cc(C)on3)sc2c1	54	?	95	.	.
CCCN1CCC(=O)N(C(CSc2ccc(OC)cc2)CC(C)C)CC1 (stereo not drawn)	43.0	/	52.9	/	/
OC[C@H]1O[C@H](C#Cc2ccccc2)C=C[C@@H]1O	/	?	/	.	/
CC(C)(C)c1ccc(S(=O)(=O)N2CCNC(=O)C2)cc1	/	.	/	.	.
COc1ccc(-c2cc(C(=O)N3CCCC3)c3ccccc3n2)cc1	36	/	45	/	.
CCOc1ccccc1NC(=O)CN1C(=O)COc2ccc(C)cc21	.	?	.	?	.
SMILES	CHX counter	Lassa entry inh	Shiga inhibitor	MARV entry inh	AMA1-RON2 inh
C#CCn1cc(/C=N/Nc2nc3ccccc3[nH]2)c2ccccc21	54	?	81	?	.
Cc1cc(C)cc(OCC(=O)N(Cc2ccc(N(C)C)cc2)C2CCS(=O)(=O)C2)c1 (stereo not drawn)	.	?	.	?	?
Fc1cccc2sc(Nc3nnc(-c4ccccc4)o3)nc12	27	?	46	?	.
Cc1nc2ccc(NC(=O)N3CCSCC3)cc2nc1C	.	.	.	.	.
NS(=O)(=O)c1ccc(NC(=S)NCc2ccco2)cc1	.	.	.	.	.
COc1cc2c(cc1NC(=O)C(C)Sc1cccc[n+]1[O-])oc1ccccc12 (stereo not drawn)	75	.	79	?	.
O=C(NC1CCCC1)c1cc2c(ccc3ccccc32)o1	44	?	60	?	.
O=C(Nc1cc2c(ccc3ccccc32)oc1=O)C1CCCCC1	.	.	.	.	.
Fc1ccccc1-n1ncc2c1ncn1nc(-c3ccccc3Cl)nc21	/	.	/	?	/
Cc1ccc(NC(=O)Nc2ccc3c(c2)nc(C)n3C)cc1	33	?	54	11µM	.
Cc1cccc(-n2c(C)nc3cc(C(=O)NCC4CCCO4)ccc32)c1 (stereo not drawn)	.	/	.	/	.
O=C(CN1C(=O)COc2ccc(S(=O)(=O)N3CCOCC3)cc21)NCc1ccc(Cl)cc1	/	.	/	/	/
COc1ccccc1C=C1CCc2ccccc2C1=O	/	/	/	/	.
COc1ccccc1C(=O)Nc1ccc2c(c1)OCO2	43	.	61	.	.
CC1(C(=O)N/N=C/c2ccccc2)CC1(Cl)Cl (stereo not drawn)	26	.	/	.	.
CC(C)c1ccc2c(c1)C(c1cccs1)=NNC(c1ccncc1)=N2	22	/	76	/	.
Cn1nnc(NC(=O)c2ccccc2F)n1	.	.	.	.	.
O=C(Nc1ccc2c(c1)OCCO2)c1ccc(Cl)c(Cl)c1	45	?	84	?	.
COc1ccc(C(=O)C(C)OC(=O)c2cccc(S(=O)(=O)Nc3cc(Cl)c(OC)cc3OC)c2)cc1 (stereo not drawn)	.	?	.	7.1µM	.
COc1cc(-c2coc3c(C(=O)NCc4ccccc4)cccc23)ccc1O	/	/	/	/	.
COC(=O)c1cccc(Nc2c(-c3ccc(OC)cc3)nc3nc[nH]n23)c1	/	.	/	/	/
Nc1nnc(SCC(=O)Nc2ccc(N3CCOCC3)c(Cl)c2)s1	21	.	.	.	.
C=C(C)Cn1c(=O)c2c(nc3n2CCN3c2ccc(F)cc2)n(C)c1=O	/	.	/	/	/
O=C(N/N=C/c1cc(Br)c(O)c(Br)c1)c1cc2c(ccc3ccccc32)o1	.	.	.	.	.
CN(C)C(=O)c1c(NC(=O)c2ccco2)sc2c1CCCCC2	16	.	.	.	.
SMILES	CHX counter	Lassa entry inh	Shiga inhibitor	MARV entry inh	AMA1-RON2 inh
CCOc1cc(Cn2c(-c3ccc(O)c(OCC)c3)nc3ccccc32)ccc1O	/	.	/	/	/
CC(C(=O)N1CCCC1)N(c1ccc(Cl)cc1)S(C)(=O)=O (stereo not drawn)	/	/	/	/	.
O=C(O)C1CC=CCC1C(=O)NNS(=O)(=O)c1ccccc1 (stereo not drawn)	.	?	.	?	.
COc1ccccc1NC=C1C(=O)OC(C)(C)OC1=O	36	.	82	.	.
COc1ccc(NC(=O)CSc2nc3ccccc3nc2N2CCCCC2)cc1	.	.	.	.	.
O=C(NC1=NCCS1)c1cc(-c2cccc(Br)c2)nc2ccccc12	20.4	?	.	.	.
O=C(CS(=O)(=O)Cc1ccccc1)N1CCc2ccccc21	33	.	.	.	.
Nc1ccc(-c2nc3ccc(C(=O)O)cc3s2)cc1	.	0.46µM	.	0.46µM	.
CCOC(=O)c1c(C)nc2ccccc2c1C	25	.	.	.	.
COC(=O)C/C=C/[C@@H](C)[C@@H](/C=N/OC[C@@H](C)[C@H](OCc1ccccc1)C(C)C)NS(=O)(=O)c1ccc(C)cc1	.	?	.	.	/

Screening data as filed in PubChem BioAssay.
